Rows were chosen to be rich in hits. Some 7.3% of all compounds tested hit in one or more screens of this group.
Vaccinia mCherry: inhibitors of vaccinia virus infection (mCherry reporter signal) | Vaccinia virus mCherry reporter infection, fluorescence | Potency, µM (highest dose often 36.5 µM), for the others: at the highest dose activity change, negative = inhibition, hits mostly inhibitors | hit rate 0.63% among 310,000; calls by dose curve; tested in A549 cells; further: potency means the concentration at half of the fitted maximal effect; nearly all actives have a fitted effect of over 35% in size
HCMV inh: inhibitors of human cytomegalovirus | HFF cells, HCMV-luciferase reporter, 72 h; stronger effect = lower value | activity change, negative = inhibition, % at 57.5 µM | hit rate 4.5% among 410,000; in the data active means activity change below about -60%; inconclusive means no clear call, values can overlap the other calls; inactive means above about -39%
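Steps: HFFs plated, 16 h 37C; compounds added; HCMV-luciferase added to MOI 1 PFU/cell; 72 h 37C; OneGlo reagent, 5 min room temperature; luminescence read, normalized to controls.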
Vaccinia Venus: vaccinia inhibition (Venus reporter). hit rate 0.46% among 330,000. Vaccinia virus Venus reporter expression, fluorescence. Potency, µM (top dose mostly 36.5 µM), for inactives: top-dose activity change, negative = inhibition, hits mostly inhibitors; calls by dose curve; tested in A549 cells; further: potency means the concentration at half of the fitted maximal effect; nearly all actives have a fitted effect of over 30% in size
HCV inh: blocks hepatitis C virus. Huh7.5.1 HCVcc-Cre infection, luciferase reporter, 44 h. Potency, µM (top dose mostly 41.8 µM), for the others: top-dose activity change, negative = inhibition, most hits filed as inhibitors. hit rate 3.4% among 340,000; active means well fitted inhibition curve with a large enough effect; inconclusive means small, poorly fitted or top-dose-only effect, or another doubt; inactive means no such curve, though single readings can be large or run the other way; further: potency means the concentration at half of the fitted maximal effect
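HCVcc-Cre virus at an moi near 0.5 was added right after compound to cells cultured 4 h from seeding (1,000 cells/well). Luciferase activity was determined 44 h later, 15 min after substrate addition at RT.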
FMDV inh: blocks foot and mouth disease virus; FMDV antiviral cell-based qHTS; Potency, µM (doses to about 57.9 µM), for inactives: at the highest dose activity change, negative = inhibition, most hits filed as inhibitors; hit rate 1.2% among 410,000; calls by dose curve; tested in HEK293T cells; further: read-out not given here; potency means the concentration at half of the fitted maximal effect; nearly all actives have a fitted effect of over 45% in size
* hit, by the source's call; i = inactive; ? = inconclusive; . = no result shown; [ ] = dose if it differs, or a comment. On the % scale 0 is the no-effect control and ±100 the full control effect.

SMILES	Vaccinia mCherry	HCMV inh	Vaccinia Venus	HCV inh	FMDV inh
CCN(CC(=O)Nc1ccc(NC(C)=O)cc1)C(=O)c1cccnc1Sc1ccc(C)c(C)c1	-27%	-16	-15%	15%	3%
Cc1ccc(SCC(=O)NCC2COc3ccccc3O2)cc1 (stereo not drawn)	-21%	-65*	-24%	14%	4%
COc1cc(Cl)c(C)cc1NC(=O)CSc1ccc(C)cc1	.	50	.	?	-29%
Cc1cccc(S(=O)(=O)NC(=O)C2(C)CCN2C(=O)c2c(C)noc2C)c1 (stereo not drawn)	21%	-7	-6%	.	-2%
Clc1ccccc1Nc1nc(-c2ccncc2)nc2ccccc12	.	2	.	7.1µM*	?
CCn1cc(CNC(=O)c2ccc3nc(Cc4ccc(OC)cc4)oc3c2)cn1	-24%	-65*	-24%	10µM*	-19%
Cc1ccc(-c2csc(NC(=O)C[n+]3cc(-c4ccccc4)n4c3CCC4)n2)cc1	-17%	4	?	2µM*	17%
COc1cc(OC)c(NS(=O)(=O)c2ccc3c(c2)NC(=O)CCS3)cc1Cl	-18%	-63*	-14%	.	-29%
CCOc1ccc(N(CC(=O)Nc2ccc(OC)cc2)S(=O)(=O)c2ccc(Cl)cc2)cc1	-12%	4	4%	.	-10%
CCCOc1ccccc1C1CC(=O)Nc2cc3c(cc21)OCCO3 (stereo not drawn)	?	.	?	2.5µM*	22µM*
COc1ccc2c(c1)c1c(c(=O)n(-c3cccc(C)c3)c(=O)n1Cc1cccc(Cl)c1)n2C	-11%	-67*	-12%	.	-4%
CC1COc2ccccc2N1C(=O)c1ccc(Cl)cc1 (stereo not drawn)	-12%	?	-13%	1%	-19%
CC1CCN(S(=O)(=O)N2CCC(C(=O)NCc3ccc(F)cc3Cl)CC2)CC1	i	-25	-19%	.	-20%
COc1cccc(NC(=O)c2ccc3nc(Cc4ccccc4)oc3c2)c1	-13%	-94*	-18%	.	-13%
COc1ccccc1N=c1scc(-c2ccc(S(=O)(=O)N3CCCC3)cc2)n1C	-19%[7.34 µM]	-97*	?	.	2.8µM*
CCC(O)(c1ccc(OC)cc1)C(CN1CCOCC1)c1ccccc1 (stereo not drawn)	.	?	.	10%	-13%
Cc1cc(C(=O)Nc2c(C)nn(Cc3c(Cl)cccc3Cl)c2C)no1	.	-62*	.	-26%	-10%
COc1ccc(C(=O)COC(=O)c2nc3nccc(C)n3n2)cc1F	.	-22	.	2%	8%
COc1cc(-c2cnc3c(NC=O)cc(-c4ccccc4Cl)cn23)cc(OC)c1OC	?	-77*	?	.	-23%
CCn1c(C)c(C)c2cc(C(=O)N3CCc4ccccc4C3)ccc21	.	-85*	.	?	-13%
Cc1ccc(-c2nnn(CC(=O)N(CC(=O)NC(C)C)c3cnc4ccccc4c3)n2)o1	?	2	-13%	-3%	.
O=C(C=P(c1ccccc1)(c1ccccc1)c1ccccc1)c1ccccc1-c1ccccc1C(=O)C=P(c1ccccc1)(c1ccccc1)c1ccccc1	?	-98*	3.5µM*	?	20µM*
COc1cccc(/C=N/Nc2ccnc(=O)[nH]2)c1O	0.79µM*	-94*	?	2.2µM*	-11%
COc1ccc(OC)c(C2=Nn3c(nnc3-c3cc(OC)c(OC)c(OC)c3)SC2)c1	-16%	37	?	.	-22%
COc1ccc(-c2oc3c(c2-c2cnc(OC)nc2)C(O)CC3)cc1 (stereo not drawn)	-12%	5	-13%	.	-20%
SMILES	Vaccinia mCherry	HCMV inh	Vaccinia Venus	HCV inh	FMDV inh
CCOc1ccccc1/C=N/Nc1ccnc(=O)[nH]1	-7%	-99*	-21%	11µM*	22%
Cc1ccc(S(=O)(=O)N(C)CC(=O)N(C)Cc2cccs2)cc1	-9%	-38	-11%	.	-7%
CCOC(=O)c1c(S(=O)(=O)N2CCC(C(=O)NCc3cccc(OC)c3)CC2)c(C)n(C)c1C	-6%	10	-5%	.	-16%
CCCNC(=O)NC(=O)COC(=O)c1ccc(S(=O)(=O)N(C)c2ccccc2OC)cc1	-3%	22	-13%	2%	17%
C=CCNC(=S)NNC(=O)c1ccncc1	i	-64*	-14%	14%	2%
CC(=O)c1ccc(NC(=O)C2CCC(CNS(=O)(=O)c3ccc4c(c3)CCCC(=O)N4)CC2)cc1 (stereo not drawn)	-9%	-9	-6%	.	-16%
COc1ccc(CCNc2ncnc3c2cnn3-c2ccc(C)c(Cl)c2)cc1	-8%	-10	2%	.	-23%
CCOC(=O)c1cnc2ccc(OCC)cc2c1NCc1ccccc1OC	-15%	-70*	-4%	7.1µM*	18µM*
O=C(COC(=O)CCc1c[nH]c2ccccc12)Nc1ccccc1C(F)(F)F	.	-94*	.	-18%	-17%
COc1cccc(NC(=O)CSc2nc(=O)n(Cc3ccncc3)c3c2CCCC3)c1	-12%	-85*	-3%	-3%	-19%
CCC1=NN(C(=O)c2ccccc2Br)C(O)(c2ccc(Br)cc2)C1 (stereo not drawn)	?	8	-29%	-9%	-14%
Cc1ccc(C)c(SCC(=O)Nc2cccc(S(=O)(=O)NC3=NCCCCC3)c2)c1	i	-30	-17%	?	-10%
CCCCc1nc2ccccc2c(N)c1CCC (tested in a mixture with another compound)	?	-68*	-26%	-55%	?
Cc1cccc(N2CCN(C(=O)c3cc4c(=O)n(C)c5ccccc5c4n3C)CC2)c1C	?	?	-24%	0%	32µM*
COc1ccc2ccccc2c1/C=N/NC(=O)c1sc(N)c(C#N)c1C	-3%	-28	-5%	?	1%
N=c1c(C(=O)NC2CCCCC2)cc2c(=O)n3ccccc3nc2n1Cc1ccccc1	.	?	.	11µM*	-11%
CCc1nn(Cc2cccc(F)c2)c(=O)c2cc3cc(C)ccc3n12	-20%	-5	-7%	.	0%
Cn1c(=O)c2c(nc(Br)n2CCc2ccccc2)n(C)c1=O	.	-16	0%	6%	?
COc1ccc(-c2nc(SCC(=O)NCc3nc4ccccc4n3C)n3[nH]c(=O)cc3n2)cc1	-5%	21	3%	.	-20%
CCCOc1ccc(-c2nnn(CC(=O)N3CCCC(C)C3)n2)cc1 (stereo not drawn)	.	-40	.	?	-11%
CCCCC[C@H](O)/C=C/[C@H]1CCC(=O)[C@@H]1CCCCCCC(=O)N1CCCCC1CO (stereo partly drawn)	i	-74*	-24%	-26%	?
O=C(C=Cc1ccccc1)Nc1ccccc1	-6%	94	-24%	-19%	-26%
CCn1c2ccccc2c2cc(/C(C)=N/O)ccc21	-25%	13	-10%	10µM*	-2%
Cn1c(N=Nc2ccccc2)nc2ccccc21	i	-29	-5%	?	-11%
O=C(CCCn1c2ccccc2c(=O)c2ccccc21)Nc1cccc(Cl)c1	-25%	-67*	-16%	.	?

Assay outcomes from PubChem BioAssay.
